Source: PubChem BioAssay (several laboratories)
tim10-1 inh – growth inhibitors of tim10-1 mutant yeast, primary screen, luminescence, uHTS. S. cerevisiae tim10-1 ts strain growth, BacTiter-Glo, 24 h. 330,000 compounds, 2.2% hits. inhibition, % at 20 µM;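 active means inhibition of at least 40%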;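 further: mutant grown at 25 °C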
PfHsp90 set2 – growth inhibition of PfHsp90-expressing yeast, primary screen, antimalarial PfHsp90 inhibitor project, S. cerevisiae, BacTiter-Glo luminescence, single point, set 2. BacTiter-Glo ATP, 48 h; yeast lacking PDR1 and PDR3 efflux regulators. inhibition, % at 9.4 µM. 310,000 compounds, 0.32% hits;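 active means every replicate shows inhibition above about 80%, whatever the replicate mean, limit read from the data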
tim23-1 inh – growth inhibitors of tim23-1 mutant yeast, primary screen, luminescence, uHTS; S. cerevisiae tim23-1 growth, BacTiter-Glo luminescence, 24 h; inhibition, % at 20 µM; 330,000 compounds, 1.3% hits;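 active means growth inhibition of the mutant yeast at or above 50%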;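 further: temperature-sensitive mutant grown at 25 °C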
SUMO Mot1 rescue – yeast Mot1-301 growth rescue at high temperature, primary screen, SUMOylation pathway inhibitor project, S. cerevisiae, ATP luminescence, 38.5C. S. cerevisiae Mot1-301 growth rescue; percent above DMSO median, 100 means doubled. growth rescue, % at 18.8 µM. 320,000 compounds, 1% hits;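 active means every valid replicate shows activation above 250% relative to neutral control wells; inactive means the rest, any valid replicate at or below 250%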
TIM10 inh – growth inhibitors of isogenic TIM10 control yeast, primary screen, counter-screen for tim10-1 yeast inhibitor project, luminescence, uHTS. 330,000 compounds, 1.4% hits. S. cerevisiae TIM10 strain growth, BacTiter-Glo luminescence, 24 h. inhibition, % at 10 µM;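 active means inhibition of 40% or more at the single tested concentration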;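 further: wild-type TIM10 isogenic control strain grown at permissive 25 °C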
tim10-1 conf – growth inhibitors of tim10-1 mutant yeast, confirmation, single concentration, luminescence, S. cerevisiae; shares compounds with tim10-1 inh; S. cerevisiae tim10-1 ts strain growth, BacTiter-Glo, 24 h; inhibition, % at 20 µM; 7,400 compounds, 56% hits;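 active means inhibition of yeast growth at or above a set limit in either of two repeat tests at 20 µM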;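 further: tim10-1 mutant grown at permissive 25 °C to find synthetic lethal compounds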
Hits are given with their value; i = inactive; nt = not tested or not shown. Compounds with a hit are over-represented: about 4.4% of the library has one in this group of screens.

SMILES	tim10-1 inh	PfHsp90 set2	tim23-1 inh	SUMO Mot1 rescue	TIM10 inh	tim10-1 conf
CCc1ccc2nc3nc(C)cc(C)c3c(N)c2c1	46.6	i	i	i	i	40.8
S=C(Nc1ccccn1)NC1CCCC1	i	i	i	i	i	nt
CCN(CC)C(=O)n1c(Cc2ccccc2)nc2ccccc21	i	i	i	i	i	nt
COc1ccc(C(=O)NC(CCSC)C(=O)NC2CC2)cc1 (centres undefined)	i	i	i	i	i	nt
Cc1cc(NC(=O)c2cccc(C)c2[N+](=O)[O-])no1	i	i	i	i	i	nt
COCCn1c(N)c(C(=O)OCc2ccccc2)c2nc3ccccc3nc21	43	nt	i	i	i	i
COc1ccc(C(=O)Nc2ccc3c4c(cccc24)CC3)cc1	44.4	i	i	i	i	29.9
FC(F)Oc1ccc(/C=N/c2c(-c3ccc(OC(F)F)cc3)nc3n2CCS3)cc1	47.4	i	i	i	i	i
NC(=O)C1CCN(C(=O)c2ccc(NS(=O)(=O)c3ccc(F)c(F)c3)cc2)CC1	i	i	i	i	i	nt
CCOc1cccc(N2C(=O)CC(N(CCc3ccc(OC)c(OC)c3)C(=O)CC)C2=O)c1 (centres undefined)	i	i	i	i	i	nt
Cc1cc(Cl)ccc1OC(C)C(=O)N1CCCN(C(=O)C(C)Oc2ccc(Cl)cc2C)CC1 (centres undefined)	43.8	i	i	i	i	i
O=C(NC(=S)Nc1ccccc1Cl)C1CC1	i	nt	i	i	i	nt
CC(C)(C)NC(=O)NCC1CCCC1NC(=O)NC(C)(C)C (centres undefined)	i	i	i	i	i	nt
Nc1nnc(-c2cc3ccccc3oc2=O)s1	i	i	i	i	i	nt
CC1(C)c2[nH]c3ccccc3c2C[C@@H]2C(=O)N(Cc3ccc(F)cc3)C(=O)N21	45	nt	i	i	i	i
COc1ncccc1C(=O)NC1CCCc2c1cnn2-c1ccc(C)c(C)c1 (centres undefined)	51.8	i	i	i	i	i
COC(=O)C1=C(C)N(c2cccc(C(C)=O)c2)C(=O)C1	i	nt	i	i	i	nt
Clc1ccc(OCc2nnnn2-c2ccccc2)cc1	i	i	i	i	i	nt
Cc1ccc(C(OC(=O)c2ccco2)C(=O)NCc2cccs2)cc1 (centres undefined)	i	i	i	i	i	nt
COc1ccc2c(c1)/C(=N/OC(=O)c1cccs1)CCC2	52	i	i	i	i	41
CCCC/C(O)=C1\C(=O)CC(C)(C)CC1=Nc1ccccc1OC	41	i	i	i	i	i
CSc1ncccc1C(=O)OCC(=O)NCCCc1ccccc1	i	i	i	i	i	nt
OC1CCN(c2ncnc3c2nnn3Cc2c(F)cccc2Cl)CC1	42.7	i	i	i	i	i
Cc1ccc(-c2[nH]nc3c2C(C)C(C#N)=C(N)O3)cc1 (centres undefined)	40.5	i	i	i	i	32.5
O=C(CCS(=O)(=O)c1ccccc1)Nc1nc(-c2ccc(F)cc2)cs1	i	i	i	i	i	nt
SMILES	tim10-1 inh	PfHsp90 set2	tim23-1 inh	SUMO Mot1 rescue	TIM10 inh	tim10-1 conf
COc1cc(C(=O)OCC(=O)N2CCCC2=O)cc(OC)c1C	i	i	i	i	i	nt
O=C(N/N=C/c1cccc([N+](=O)[O-])c1)c1cccs1	i	i	i	i	i	nt
O=C(NNC(=O)c1cccc([N+](=O)[O-])c1)c1ccncc1	i	i	i	i	i	nt
CCc1ccc(-c2csc(NC(=O)C3CC(=O)N(c4ccc5c(c4)OCCO5)C3)n2)cc1 (centres undefined)	47	i	i	i	i	i
C=CCc1cccc(/C=N/NC(=O)c2ccc3nc[nH]c3c2)c1O	44	i	i	i	i	i
O=C(N/N=C(\c1ccccc1)c1cccnc1)c1cc(O)ccc1O	i	nt	i	i	i	nt
Cc1ccc(-n2ccnc(SCC(=O)NC3CCCCC3)c2=O)cc1F	44.0	nt	i	i	i	i
Cc1cccc(NC2=C(NCCO)C(=O)c3ccccc3C2=O)c1	42	i	i	i	i	32
CC(C)C[C@@H](CNCC(=O)[C@H](CC(C)C)NC(=O)c1[nH]cnc1C(=O)N[C@@H](C)CN)NC(=O)c1nc[nH]c1C(=O)N[C@@H](CC(=O)O)C(=O)O	nt	i	nt	nt	nt	nt
Cc1ccc(NC(=O)C(C)N2C(=O)c3ccccc3C2=O)c(C)c1 (centres undefined)	i	i	i	i	i	nt
CSC1=N/C(=C\c2ccc(Cl)cc2)C(=O)N1N(C)C	i	i	i	i	i	nt
CC1(NC(=S)Nc2ccccc2)CCS(=O)(=O)C1 (centres undefined)	i	nt	i	i	i	nt
COc1cc(/C=C/c2nnc3c4ccccc4ncn23)cc(OC)c1OC	44	i	i	i	i	i
O=C(Nc1nnc(SCc2ccccc2F)s1)C1=COCCO1	i	i	i	i	i	nt
CCOC(=O)c1cc(-c2ccc(OC)cc2)n[nH]1	i	i	i	i	i	nt
CCOP(=O)(NC12CC3CC(CC(C3)C1)C2)NC12CC3CC(CC(C3)C1)C2	40	i	i	i	i	i
Cc1c(C(=O)Nc2nonc2-c2ccc(F)cc2)oc2ccc(F)cc12	44.3	i	i	i	i	i
O=[N+]([O-])c1ccc(Cl)c(C2Nc3cccc4cccc(c34)N2)c1	i	i	i	i	i	nt
COc1ccc(NC(=S)N(CCO)Cc2ccccc2)cc1	i	nt	i	i	i	nt
O=C(c1ccccc1)N1CCN(c2ncccn2)CC1	i	i	i	i	i	nt
CN(C)S(=O)(=O)c1cccc(NC(=O)CCCC2CCCCC2)c1	40.6	i	i	i	i	i
Fc1ccc(C2C3=C(Nc4ncnn42)c2ccccc2OC3c2ccncc2)cc1 (centres undefined)	i	i	i	i	i	nt
N#C/C(=C\C=C\c1ccccc1[N+](=O)[O-])C(=O)NCc1ccccc1	45.0	i	i	i	i	34.9
Cc1ccc(/C=C2/NC(=O)N(c3ccccc3)C2=O)o1	i	i	i	nt	i	nt
CC(C)OP(=O)(OC(C)C)C(Nc1ccccn1)c1ccc(F)cc1 (centres undefined)	46	i	i	i	i	i
COc1ccc2c(c1)CC/C(=C\c1ccc(OC)c(Cn3nc(C)cc3C)c1)C2=O	40	nt	i	i	i	i
CCc1ccc2oc(C(=O)N3CCN(c4ccccc4OC)CC3)cc(=O)c2c1	48	i	i	i	i	i
COc1ccc(NC(=O)c2ccc(NC(=O)c3cccs3)cc2)cc1	i	i	i	i	i	nt
O=C1/C(=C\c2ccccc2)SC(=S)N1CCC(=O)N1CCCCC1CCO (centres undefined)	i	i	i	i	i	nt
